Reference: PubChem BioAssay (Tox21)
Results filed as inconclusive are left out. A number with no mark means an inactive call. Calls come from the whole dose curve; as a rule, active = well fitted activation curve with a large enough effect in the signal ratio in the repeat runs (not every such curve was filed as active); inconclusive = weak or mixed curves; inactive = flat fitted curve, though single readings scatter; the % refers to the signal ratio.

Test: qHTS assay to identify small molecule agonists of the TGF-beta/Smad signaling pathway (AID 1346859)
Conditions: SBE-bla HEK293T, TGF-beta/Smad beta-lactamase reporter, 5 h; series mostly up to 76.8 µM; activation: at the top concentration
Description: U.S. Tox21 Program National Center for Advancing Translational Sciences [NCATS] NIH Chemical Genomics Center [NCGC] U.S. Environmental Protection Agency [EPA] National Institutes of Environmental Health Sciences [NIEHS] National Toxicology Program [NTP] U.S. Food and Drug Administration [FDA] Tox21 Assay Overview: Transforming growth factor beta (TGF-beta) superfamily consists of a large number of structurally related dimeric proteins that act as hormones or local mediators in regulating a wide range of biological functions. This superfamily includes TGF-betas themselves, the bone morphogenetic proteins (BMPs) and the activins. These ligands induce oligomerization of serine/threonine receptor kinases and phosphorylate the cytoplasmic signaling molecules of Smad protein family. CellSensor SBE-bla HEK 293T cell line (Life Technologies, Carlsbad, CA), responsive to TGF-beta was used to screen Tox21 10K compound library for identification of agonists/antagonists of the Smad signaling pathway. This cell line contains a beta-lactamase reporter gene under control of the Smad binding element (SBE) stably integrated into HEK 293T cells.
Tox21 Assay Protocol Summary: SBE-bla HEK 293T cells were dispensed at 4,000/well in 6 uL of assay medium into black wall/clear-bottom 1536-well plates using a Multidrop Combi (ThermoFisher Scientific, Waltham, MA) dispenser. After the assay plates were incubated at 37 C and 5% CO2 for an overnight, 23 nL of compounds dissolved in DMSO, positive controls or DMSO only was transferred to the assay plate by a Pintool station (Kalypsys, San Diego, CA). The assay plates were incubated at 37 C and 5% CO2 for 5 hr. One uL of LiveBLAzer B/G FRET substrate (Life Technologies) was added using a Flying Reagent Dispenser (Aurora Discovery, San Diego, CA) and the plates were incubated at room temperature for 2 hr. Fluorescence intensity (405 nm excitation, 460 nm and 530 nm emissions) was measured using an Envision plate reader (PerkinElmer, Shelton, CT).
% is set by controls: 0 for no effect and ±100 for the full control effect.

Structure (SMILES)	activation
CCCCCCCCCOC(=O)CCCCC(=O)OCCCCCCC	2.54%
C=CC(=O)CCCCC	-0.149%
CC(C)OC(=O)OCOP(=O)(CO[C@H](C)Cn1cnc2c(N)ncnc21)OCOC(=O)OC(C)C	1.75% [at 35.3 µM]
CCC(C)OC(C)CC (stereo not given)	-0.197%
OCCN1CCOCC1	1.6%
CC1(C)[C@H]2CC[C@](C)(C2)[C@H]1O	-0.53%
Cc1ccc(C(=O)O)cc1[N+](=O)[O-]	0.263%
CCC(C)C(C)=O (stereo not given)	1.35%
CCCc1ccc(O)cc1	0.786%
C[Si]1(C)O[Si](C)(C)O[Si](C)(C)O[Si](C)(C)O[Si](C)(C)O1	-1.27%
COc1cc2c(cc1OC)CN(C(=O)[C@H](C)N[C@@H](CCc1ccccc1)C(=O)O)[C@H](C(=O)O)C2	1.76% [at 35.3 µM]
COc1cc(OC)nc(O[C@H](C(=O)O)C(OC)(c2ccccc2)c2ccccc2)n1	-5.05% [at 35.3 µM]
CC(CO)(CO)CO	2.85%
CCCCCC/C=C/C(=O)OC	-0.0436%
CCC/C=C(\C=O)CC	-0.931%
CN(C)CC/C=C1/c2ccccc2COc2ccc(CC(=O)O)cc21	0.2% [at 35.3 µM]
CC(C)=CCC[C@@](C)(O)[C@H]1CC=C(C)CC1	1.91% [at 35.3 µM]
CCCC(=O)OC/C=C(\C)CCC=C(C)C	0.339%
CCC(C(=O)OCCN1CCOC(c2ccccc2)C1C)c1ccccc1 (stereo not given)	-0.684% [at 35.3 µM]
CC1(C)O[C@H]2CC(=O)OC[C@]23[C@H]2CC[C@@]4(C)[C@H](c5ccoc5)OC(=O)[C@H]5O[C@]54[C@]2(C)C(=O)C[C@@H]13	1.32% [at 35.3 µM]

Structure (SMILES)	activation
CN1C[C@@H]2C[C@H]1CN2c1cc2c(cc1F)c(=O)c(C(=O)O)cn2C1CC1	0.101% [at 15.8 µM]
CCOC(=O)CC1(C)OCC(C)O1 (stereo not given)	3.23%
CCC(C)C(=O)OCCc1ccccc1 (stereo not given)	5.36%
NCc1ccc(S(N)(=O)=O)cc1	3.71% [at 35.3 µM]
O=C1CCCCO1	3.05%
C/C=C(\C)C(=O)OCCc1ccccc1	0.24%
Cc1cc(C)c(C(=O)O)c(C)c1	2.29%
CCCCSCCCC	-0.479%
N[C@@H](CSCCCO)C(=O)O	6.83% [at 15.8 µM]
CC12CCC(C1)C(C)(C)C2O (stereo not given)	7.23%
C=C(C)C1CC=C(C)C(=O)C1 (stereo not given)	1.64%
CC1=C(C(=O)O)N2C(=O)[C@@H](NC(=O)[C@H](N)c3ccccc3)[C@H]2SC1	-0.28% [at 35.3 µM]
C[C@]12CCC(=O)C=C1CC[C@H]1[C@@H]3CC[C@](O)(C(=O)CO)[C@@]3(C)C[C@H](O)[C@@]12F	2.75% [at 35.3 µM]
CC(C)C1OCCN1CCOC(=O)NCCCCCCNC(=O)OCCN1CCOC1C(C)C (stereo not given)	-0.311%
CC(C)NC(=O)c1ccc(C=O)cc1	-1.17% [at 35.3 µM]
OC[C@H]1O[C@@H](O[C@@H]2[C@@H](CO)O[C@](O)(CO)[C@H]2O)[C@H](O)[C@@H](O)[C@H]1O	-0.509% [at 35.3 µM]
O=Cc1cc2ccccc2o1	-2.95%
Fc1ccccc1	-2.66%
COc1cc(/C=C/C(N)=O)cc(OC)c1OC	0.0005% [at 35.3 µM]
O=S(=O)(O)c1ccc2c(N=Nc3ccc(S(=O)(=O)O)c4ccccc34)c(O)c(S(=O)(=O)O)cc2c1	0.897% [at 6.97 µM]
